Reference: PubChem BioAssay (EPA / NIEHS)
Records with an inconclusive call do not appear. The source made the active and inactive calls. Rule for the calls, unless noted: active = hit-call score of the fitted dose curve at least 0.9, where 1 is the maximum; inactive = score below 0.9.

Experiments:
[1] = CCTE_Shafer_MEA_acute_spike_number: CCTE's Neural Acute Assay for Total Number of Spikes, Shafer Lab (AID 2284008);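 for AC50: curve fitted for decrease in spike count so AC50 reflects inhibitors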
How it was run: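 Rat primary cortical neurons on 48-well MEA plates, DIV 13 or 15, at 37 C. 40 min baseline then 40 min with compound (0.03-40 uM); spikes detected at 8x rms noise, expressed as percent change from baseline.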

[2] = CCTE_Harrill_HTTr_Viability_MCF7: CCTE's 6-hour Cell Viability Assessment for the High-Throughput Transcriptomics (HTTr) Platform, in MCF-7 cells cultured in DMEM + 10% fetal bovine serum, Harrill Lab (AID 2284010)
How it was run: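 PI exclusion, high-content imaging; 8-pt dilution series, 6 h exposure; bidirectional fit vs DMSO (neg. ctrl/baseline); gain of signal = loss of membrane integrity.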

[3] = CCTE_Harrill_HTTr_Apoptosis_MCF7: CCTE's 6-hour Apoptosis Assessment for the High-Throughput Transcriptomics (HTTr) Platform, in MCF-7 cells cultured in DMEM + 10% fetal bovine serum, Harrill Lab (AID 2284011)
How it was run: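 MCF-7 cells in DMEM + 10% FBS exposed 6 h to chemicals over an eight-point dilution series. Caspase-3/7 activation imaged by high-content CellEvent Green staining; fitted bidirectionally versus DMSO.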

[4] = CCTE_Shafer_MEA_acute_burst_number: CCTE's Neural Acute Assay for Single-Electrode Bursts, Shafer Lab (AID 2284013)
How it was run: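 Primary rat cortical neurons on 16-electrode MEA wells, DIV 13 or 15, exposed to compound (0.03-40 uM; ≥3 wells); 40-min recordings at 37 C before and after treatment. Burst count expressed as percent change from baseline, DMSO as negative control.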

[5] = CCTE_Shafer_MEA_acute_burst_duration_mean: CCTE's Neural Acute Assay for Mean Burst Duration, Shafer Lab (AID 2284014);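 note: hits are decreases in mean burst duration relative to DMSO controls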
How it was run: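 Mean burst duration was compared between a 40 min baseline and a 40 min recording in the presence of compound (0.03-40 uM, 37 C), giving percent change per well. Cultures were rat cortical neurons at DIV 13 or 15; wells needed ≥10 active electrodes.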

[6] = CCTE_Shafer_MEA_acute_per_burst_spike_number_mean: CCTE's Neural Acute Assay for Average Number of Spikes Per Burst, Shafer Lab (AID 2284015);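 note: hits are decreases in mean spikes per burst versus baseline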
How it was run: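 We recorded spontaneous network firing of rat cortical neurons for 40 min before and 40 min during exposure to compound at 0.03-40 uM, at 37 C. Spikes were detected adaptively at 8x rms noise, and the change in average spikes per burst was fitted against DMSO.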

[7] = CCTE_Shafer_MEA_acute_interburst_interval_mean: CCTE's Neural Acute Assay for Mean Interburst Interval, Shafer Lab (AID 2284016);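 note: percent change of mean interburst interval versus each well's own pre-dose baseline; curves fitted for decrease in interburst interval relative to DMSO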
How it was run: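 MEA recording of spontaneous network bursting in primary rat cortical cultures; mean interburst interval was compared before and after a 40-min compound exposure (0.03-40 uM) and expressed as percent change, relative to DMSO.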

[8] = CCTE_Shafer_MEA_acute_burst_percentage_mean: CCTE's Neural Acute Assay for Percentage of Spikes in a Burst, Shafer Lab (AID 2284017);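 for AC50: curve fitted for loss of signal so potency reflects decreased burst percentage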
How it was run: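 Compounds were tested at 0.03-40 uM on primary rat cortical neuron networks grown over microelectrodes, with at least three wells per compound. Spontaneous firing was recorded for 40 min before and 40 min after dosing, and the change in burst percentage was computed per well.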

[9] = CCTE_Shafer_MEA_acute_burst_percentage_std: CCTE's Neural Acute Assay for Standard Deviation of Burst Percentage, Shafer Lab (AID 2284018);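 note: fitted in the negative direction so actives lower burst percentage SD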
How it was run: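 Value is percent change from baseline in the across-electrode SD of spikes-in-bursts percentage, wells with >/= 10 active electrodes. Acute 40-min exposure to 0.03-40 uM on DIV 13 or 15 rat cortical cultures, recorded at 37 C after 40-min baseline.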

[10] = CCTE_Shafer_MEA_acute_per_network_burst_spike_number_mean: CCTE's Neural Acute Assay for Average Number of Spikes in a Network Burst, Shafer Lab (AID 2284019);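 for AC50: curve fitted for loss of signal so actives reduce spikes per network burst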
How it was run: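 Percent change from baseline in mean spikes per network burst, spikes detected at 8x rms noise. Each compound at 0.03-40 uM in at least three wells of rat cortical cultures, recorded 40 min before and 40 min during exposure.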

[11] = CCTE_Shafer_MEA_acute_per_network_burst_spike_number_std: CCTE's Neural Acute Assay for Standard Deviation of Number of Spikes in a Network Burst, Shafer Lab (AID 2284020);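 note: fitted for decrease in spike-number SD versus DMSO so actives lower it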
How it was run: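 Endpoint: percent change from 40 min baseline in standard deviation of spikes per network burst, after 40 min compound exposure (0.03-40 uM, 37 C). Cortical rat neurons on MEA at DIV 13 or 15; spikes detected at 8x rms noise, 300-5000 Hz band-pass.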

[12] = target: Nucleoli Translocation, AR (gene 367) (UniProt P10275); assay: UPITT_HCI_U2OS_AR_TIF2_Nucleoli_Antagonist: University of Pittsburgh U2OS Androgen Receptor-Transcriptional Intermediary Factor 2 (AR-TIF2) Antagonism High Content Imaging Assay for Nucleoli Translocation (AID 2283997; active = hit-call score of the fitted dose curve at least 0.9, where 1 is the maximum)
Chain of Nucleoli Translocation, AR (gene 367) (P10275 whole entry, looked up): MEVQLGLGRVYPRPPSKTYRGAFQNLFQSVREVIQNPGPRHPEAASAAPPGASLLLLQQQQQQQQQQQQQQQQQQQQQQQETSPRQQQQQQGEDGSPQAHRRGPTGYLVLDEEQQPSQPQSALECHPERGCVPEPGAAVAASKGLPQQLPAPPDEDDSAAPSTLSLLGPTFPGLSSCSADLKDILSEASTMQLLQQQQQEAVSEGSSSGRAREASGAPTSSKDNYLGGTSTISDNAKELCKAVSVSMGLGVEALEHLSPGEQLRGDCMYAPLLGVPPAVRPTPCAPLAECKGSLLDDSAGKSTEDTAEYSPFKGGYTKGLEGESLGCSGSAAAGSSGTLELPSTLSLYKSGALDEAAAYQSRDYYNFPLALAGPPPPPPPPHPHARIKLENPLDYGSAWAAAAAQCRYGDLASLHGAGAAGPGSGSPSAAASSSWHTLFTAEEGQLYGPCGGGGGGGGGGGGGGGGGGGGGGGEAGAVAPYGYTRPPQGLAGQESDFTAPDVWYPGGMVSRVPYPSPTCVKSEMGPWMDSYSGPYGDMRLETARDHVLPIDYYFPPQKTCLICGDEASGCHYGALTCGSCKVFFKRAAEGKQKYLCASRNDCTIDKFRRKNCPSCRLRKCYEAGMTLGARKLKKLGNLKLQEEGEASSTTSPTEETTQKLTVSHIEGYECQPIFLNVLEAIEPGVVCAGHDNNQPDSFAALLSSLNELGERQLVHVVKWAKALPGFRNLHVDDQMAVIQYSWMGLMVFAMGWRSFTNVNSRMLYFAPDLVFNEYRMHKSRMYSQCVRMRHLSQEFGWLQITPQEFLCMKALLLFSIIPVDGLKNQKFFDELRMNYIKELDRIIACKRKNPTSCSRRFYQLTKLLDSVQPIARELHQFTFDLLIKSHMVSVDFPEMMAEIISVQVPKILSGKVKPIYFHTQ
How it was run: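 Antagonism is read as loss of nucleolar AR-RFP signal relative to DHT, imaged in U2OS cells also carrying GFP-TIF2. Compounds screened at 20 uM final, 0.2% DMSO; primary actives retested in triplicate.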

[13] = target: Nucleoli Translocation, AR (gene 367) (UniProt P10275); assay: UPITT_HCI_U2OS_AR_TIF2_Nucleoli_Agonist: University of Pittsburgh U2OS Androgen Receptor-Transcriptional Intermediary Factor 2 (AR-TIF2) Agonism High Content Imaging Assay for Nucleoli Translocation (AID 2283998; active = hit-call score of the fitted dose curve at least 0.9, where 1 is the maximum)
How it was run: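 U2OS cells expressing RFP-tagged human AR and GFP-tagged TIF2; red fluorescence in nucleoli quantified by high-content imaging. Primary screen at 20 uM final (0.2% DMSO); concentration-response 0.195–50 uM (0.5% DMSO), fitted upward versus DMSO.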

[14] = target: Ratio of Nucleoli Translocation and Cytoplasm, AR (gene 367) (UniProt P10275); assay: UPITT_HCI_U2OS_AR_TIF2_Nucleoli_Cytoplasm_Ratio_Antagonist: University of Pittsburgh U2OS Androgen Receptor-Transcriptional Intermediary Factor 2 (AR-TIF2) Antagonism High Content Imaging Assay for Ratio of Nucleoli Translocation and Cytoplasm (AID 2283999; active = hit-call score of the fitted dose curve at least 0.9, where 1 is the maximum;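 note: antagonists lower the DHT-driven ratio of nucleolar to cytoplasmic red signal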)
Chain of Ratio of Nucleoli Translocation and Cytoplasm, AR (gene 367) (P10275 whole entry, looked up): as above
How it was run: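 Read-out is the ratio of nucleolar to cytoplasmic AR-RFP fluorescence, imaged by high-content microscopy in U2OS cells coexpressing TIF2-GFP. Single-point 20 uM screen, triplicate confirmation, then 0.195–50 uM dose response; activity referenced to DHT baseline.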

[15] = target: Ratio of Nucleoli Translocation and Cytoplasm, AR (gene 367) (UniProt P10275); assay: UPITT_HCI_U2OS_AR_TIF2_Nucleoli_Cytoplasm_Ratio_Agonist: University of Pittsburgh U2OS Androgen Receptor-Transcriptional Intermediary Factor 2 (AR-TIF2) Agonism High Content Imaging Assay for Ratio of Nucleoli Translocation and Cytoplasm (AID 2284000; active = hit-call score of the fitted dose curve at least 0.9, where 1 is the maximum;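 note: hits raise the red nucleolar to cytoplasm ratio above vehicle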)
How it was run: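 Compounds tested at 20 uM final in primary screen (0.2% DMSO) and 0.195-50 uM final in dose-response (0.5% DMSO). Imaging of human U2OS cells bearing RFP-AR and GFP-TIF2; endpoint is nucleoli/cytoplasm red signal ratio, positive direction relative to DMSO.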

[16] = CCTE_Harrill_HTTr_CellCount_MCF7: CCTE's Cell Proliferation Assessment for the High-Throughput Transcriptomics (HTTr) Platform, Harrill Lab (AID 2284012; active = hit-call score of the fitted dose curve at least 0.9, where 1 is the maximum;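 note: count of Hoechst-stained nuclei per well by high-content imaging in MCF-7 cells; cells exposed to compound for six hours; intended direction is loss of nuclei count meaning fewer cells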)
How it was run: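 Readout: Hoechst nuclear count by high-content imaging. MCF-7, 8-point dilution series, 6 h exposure. Bidirectional fit vs DMSO baseline.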

PGR (gene 5241) = PGR (gene 5241) (UniProt P06401); assay: TOX21_PR_LUC_Followup_Antagonist: Tox21 HEK293 Progesterone Receptor (PR) Antagonism Luciferase Follow-Up Assay (AID 2283938; active = hit-call score of the fitted dose curve at least 0.9, where 1 is the maximum;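 note: curve fitted upward as signal gain over DMSO baseline despite antagonist label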)
Chain of PGR (gene 5241) (P06401 whole entry, looked up): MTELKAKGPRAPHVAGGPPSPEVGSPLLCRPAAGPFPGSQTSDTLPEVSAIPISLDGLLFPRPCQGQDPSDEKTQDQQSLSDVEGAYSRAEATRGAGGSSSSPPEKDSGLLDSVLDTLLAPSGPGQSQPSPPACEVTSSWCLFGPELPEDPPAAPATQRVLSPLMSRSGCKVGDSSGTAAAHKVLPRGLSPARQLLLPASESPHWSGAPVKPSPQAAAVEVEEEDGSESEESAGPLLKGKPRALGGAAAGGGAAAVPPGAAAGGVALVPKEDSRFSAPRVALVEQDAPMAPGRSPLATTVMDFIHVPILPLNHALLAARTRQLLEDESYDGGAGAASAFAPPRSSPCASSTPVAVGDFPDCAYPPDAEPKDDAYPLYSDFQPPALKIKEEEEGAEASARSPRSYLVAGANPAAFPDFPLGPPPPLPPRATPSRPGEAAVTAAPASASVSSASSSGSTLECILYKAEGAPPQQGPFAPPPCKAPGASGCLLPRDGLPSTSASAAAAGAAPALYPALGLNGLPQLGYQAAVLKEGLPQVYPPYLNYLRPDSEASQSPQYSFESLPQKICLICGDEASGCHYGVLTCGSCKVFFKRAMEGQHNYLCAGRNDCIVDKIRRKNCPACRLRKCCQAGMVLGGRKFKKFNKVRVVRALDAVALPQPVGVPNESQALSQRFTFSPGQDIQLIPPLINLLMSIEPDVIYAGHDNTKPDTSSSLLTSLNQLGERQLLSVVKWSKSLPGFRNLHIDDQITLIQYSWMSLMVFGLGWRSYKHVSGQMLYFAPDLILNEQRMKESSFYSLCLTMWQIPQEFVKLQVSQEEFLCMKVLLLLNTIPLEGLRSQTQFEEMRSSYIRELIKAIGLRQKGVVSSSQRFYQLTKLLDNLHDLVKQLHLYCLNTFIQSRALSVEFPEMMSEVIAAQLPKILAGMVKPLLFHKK
How it was run: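 HEK293-PR-A-luc cells, 3,000/well, preincubated 5 h at 37C before compound addition in DMSO; 16 h compound exposure at 37C. ONE-Glo luciferase luminescence read after 30 min at room temperature, fitted relative to DMSO baseline.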

[17] = TOX21_PR_LUC_Followup_Agonist_viability: Viability Assessment in the Tox21 HEK293 Progesterone Receptor (PR) Agonism Luciferase Follow-Up Assay (AID 2283941; active = hit-call score of the fitted dose curve at least 0.9, where 1 is the maximum;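 note: loss of signal means cytotoxicity so actives lower viability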)
How it was run: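 Cytotoxicity counter-screen: ATP content by CellTiter-Glo luminescence, loss of signal = reduced viability. HEK293-PR-A-luc, 3,000 cells/well, compound exposure 16 h, 37C.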

[18] = TOX21_PR_LUC_Followup_Antagonist_viability: Viability Assessment in the Tox21 HEK293 Progesterone Receptor (PR) Antagonism Luciferase Follow-Up Assay (AID 2283940; active = hit-call score of the fitted dose curve at least 0.9, where 1 is the maximum)
How it was run: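 Read-out: CellTiter-Glo ATP luminescence, loss of signal taken as reduced viability. Cells: HEK293-PR-A-luc, 3,000/well, 5 h settling, then 16 h compound exposure at 37C, 0% CO2.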

DIO1 (gene 1733) = assay: CCTE_GLTED_hDIO1: CCTE's human Deiodinase 1 (DIO1) Inhibition Assay, Great Lakes Toxicology and Ecology Division (GLTED) Lab (AID 2283987; active = hit-call score of the fitted dose curve at least 0.9, where 1 is the maximum;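 note: isolated human DIO1 enzyme in a cell-free setup rather than cells; enzyme activity read as free iodide liberated from substrate via Sandell-Kolthoff colorimetry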)
How it was run: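 Cell-free human DIO1 enzyme incubated 3 h with test chemical; iodide freed from substrate then measured by Sandell-Kolthoff absorbance. Run in triplicate; loss of signal relative to DMSO taken as inhibition.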

Measured: AC50

Oc1ccccc1Cc1ccccc1O
active: [1] 0.207 µM | [4] 0.159 µM | [5] 7.82 µM | [6] 8.01 µM | [7] 0.1 µM | [8] 6.16 µM | [9] 8.53 µM
inactive: [2] | [3] | [10] | [11]

C=C1C[C@H]2[C@@H]3C=C(C)C4=CC(=O)CC[C@]4(C)[C@H]3CC[C@]2(C)[C@@]1(OC(C)=O)C(C)=O
active: [12] 0.0947 µM | [13] 4 µM
inactive: [14] | [15] | [2] | [3] | [16]

Oc1ccc(/C=C/c2cc(O)cc(O)c2)cc1
inactive: [14] | [2] | [3]
active: [12] 5.07 µM

Nc1ccc(C(=O)OCCCOC(=O)c2ccc(N)cc2)cc1
inactive: PGR (gene 5241) | [17]

CCCCCC[C@@H](O)C/C=C\CCCCCCCC(=O)OCC(O)CO (stereo partly drawn)
inactive: [12] | [13] | [14] | [15]

O=C(O)c1ccc2c(c1)C(=O)OC2=O
inactive: [12] | [13] | [14] | [2] | [3]

Oc1ccc(-c2ccccc2)c(Cl)c1
inactive: [18] | [14] | [15] | [2] | [3] | [16]
active: PGR (gene 5241) 29.7 µM | [12] 13.8 µM | [13] 13.4 µM

CCCC(C)C(=O)OCC (stereo not drawn)
inactive: [1] | [2] | [3] | [4] | [5] | [6] | [7] | [8] | [9] | [10] | [11]

CC1(C)CC(O)CC(C)(C)N1[O]
not listed: [12] | [13] | [14] | [15] | PGR (gene 5241) | [17] | [18] | DIO1 (gene 1733)
inactive: all other assays above

O=C(O)c1cc(O)c2ccccc2c1O
active: DIO1 (gene 1733) 50.1 µM

CN(C)Cc1cc(CN(C)C)c(O)c(CN(C)C)c1
inactive: [12] | [13] | [14] | [15]

CCC(C)c1ccccc1 (stereo not drawn)
inactive: [12] | [13] | [15] | [2] | [3] | [16]

CC/C=C\CCOC(=O)c1ccccc1O
inactive: [1] | [2] | [3] | [4] | [5] | [6] | [8] | [9] | [11]
active: [7] 15 µM | [10] 0.003 µM

CCCCCCCCCCCCCC(=O)OC(C)C
inactive: [13] | [14] | [15] | [2] | [3]

CCCCCCCOC(=O)c1ccc(O)cc1
active: DIO1 (gene 1733) 75 µM
